DT40 TDP1 no CPT: qHTS for Inhibitors of human tyrosyl-DNA phosphodiesterase 1 (TDP1): qHTS in cells in absence of CPT. Potency, µM (top dose mostly 46.2 µM), inactives show top-dose activity change, negative = growth inhibition, hits mostly inhibitors. 420,000 compounds, 15% hits. DT40 Tdp1-/- hTDP1 cells, no CPT, ATP luminescence, 48 h. AID 686978, 2013; also: potency is read from the fitted curve at half-maximal effect; % is scaled to controls: 0 for no effect and ±100 for the full control effect; nearly all actives have a fitted effect of over 55% in size
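DT40 Tdp1-/-;hTDP1 cells, no CPT (DMSO vehicle only), 400 cells/well; compounds pin-transferred; ≥48 hr, 37 °C; CellTiter-Glo 30 min RT dark, luminescence read.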
D3 ag: D3 dopamine receptor (human) agonism | P35462 | max activation, % | D3R DiscoveRx beta-arrestin cells, luminescence, 90 min | 410,000 compounds, 0.58% hits; in the data active = max activation above about 30%; also: 0% is about no effect
Target sequence (P35462 whole entry, looked up): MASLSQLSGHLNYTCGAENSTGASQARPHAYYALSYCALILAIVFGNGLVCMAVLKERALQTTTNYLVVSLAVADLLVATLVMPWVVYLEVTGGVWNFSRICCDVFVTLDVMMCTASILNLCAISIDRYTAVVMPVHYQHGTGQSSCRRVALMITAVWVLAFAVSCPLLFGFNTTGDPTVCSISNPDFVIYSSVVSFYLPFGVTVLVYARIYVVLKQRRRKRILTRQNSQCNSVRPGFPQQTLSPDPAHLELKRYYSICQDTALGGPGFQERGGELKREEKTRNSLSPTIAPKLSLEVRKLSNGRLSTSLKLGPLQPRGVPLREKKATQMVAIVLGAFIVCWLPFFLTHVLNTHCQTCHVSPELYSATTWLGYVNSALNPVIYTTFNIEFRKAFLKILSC
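Agonist-mode cell screen: cells plated at 1500/well and incubated overnight at 37 °C, then exposed to library compounds for 90 min at 37 °C. Detection reagent was added for 30–60 min at room temperature, and luminescence was read.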
TDP1 cell CPT: growth inhibition of DT40 Tdp1-/-;hTDP1 cells with camptothecin (screen for TDP1 inhibitors); 420,000 compounds, 12% hits; AID 686979; Potency, µM (doses to about 46.2 µM), for inactives: top-dose activity change, negative = growth inhibition, hits mostly inhibitors; chicken DT40 Tdp1-/-;hTDP1 cells + 20 nM CPT, ATP luminescence, 48 h; also: potency is read from the fitted curve at half-maximal effect; % is scaled to controls: 0 for no effect and ±100 for the full control effect; nearly all actives have a fitted effect of over 55% in size
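Chicken DT40 Tdp1-/- cells stably complemented with human TDP1 were seeded at 400 cells/well in medium containing 20 nM camptothecin, exposed to pin-transferred compounds, and grown at 37 °C for at least 48 hr. Viability was read as ATP luminescence.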
IL-1B inflam inh: blocks inflammasome-driven IL-1 beta release. THP-1 LPS/ATP IL-1B secretion, AlphaLISA, 16 h; stronger effect = lower value. activity change, % at 57.5 µM. 360,000 compounds, 4.7% hits; in the data active = activity change below about -50%; inconclusive = mostly about -30% to -49%; also: % is scaled to controls: 0 for no effect and ±100 for the full control effect
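Secreted IL-1B measured by AlphaLISA bead assay after 16 h compound exposure of THP-1 cells; compounds (final up to 57.5 uM) added 1 h before LPS (250 ng/mL) and ATP (1.25 mM) stimulation; lower signal means less secretion.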
D3 antag: blocks the human D3 dopamine receptor; D3R cells, DiscoveRx beta-arrestin luminescence, antagonist mode; stronger effect = lower value; max response, negative = inhibition, %; 360,000 compounds, 2.5% hits; AID 652054; in the data active = max response below about -50%; inconclusive = no clear call, values can overlap the other calls; also: % is scaled to controls: 0 for no effect and ±100 for the full control effect
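Cells plated overnight at 1500 cells/well, then exposed to library compounds with dopamine controls for 90 minutes at 37 degrees C. DiscoveRx reagent added for 30–60 minutes at room temperature; luminescence read, quantitative HTS format.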
ClpP mod: qHTS Assay for Activators of ClpP; ATP-dependent Clp protease proteolytic subunit (Bacillus subtilis (strain 168)), P80244; purified B. subtilis ClpP, FRET peptide cleavage, 20 min; Potency, µM (titrated, usually from 57.5 µM), without a hit: at the highest dose activity change, negative = active; 340,000 compounds, 1.9% hits; active = well fitted falling curve with a large enough effect; inconclusive = small, poorly fitted or top-dose-only effect; inactive = no such curve, though single readings can be large or run the other way; also: potency is read from the fitted curve at half-maximal effect; the source files actives as falling curves though it sought activators and does not explain the sign; nearly all actives have a fitted effect of over 65% in size
Target sequence (P80244 whole entry, looked up): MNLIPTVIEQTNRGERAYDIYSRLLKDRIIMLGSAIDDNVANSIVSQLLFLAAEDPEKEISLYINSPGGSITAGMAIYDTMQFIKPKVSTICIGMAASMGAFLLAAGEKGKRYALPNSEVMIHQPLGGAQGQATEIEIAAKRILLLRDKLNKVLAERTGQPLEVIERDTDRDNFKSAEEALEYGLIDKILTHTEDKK
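Purified B. subtilis ClpP, 10 microg/mL final in Tris/HCl pH8 with KCl, BSA, glycerol and Tween-20, cleaved an Abz/nitrotyrosine-quenched decapeptide. Fluorescence (ex 320, em 430) was read at 0 and 20 min at room temperature. Delta was normalized to 5.8 microM ADEP and DMSO/no-enzyme controls.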
An asterisk follows results filed as active; i = inactive; ? = inconclusive; . = no result given; [ ] = another dose, or the depositor's remark. Hits are enriched below; roughly 21% of the tested compounds scored in any of these assays. Unless noted, calls follow the shape of the dose curve; as a rule, active = well fitted inhibition curve with a large enough effect; inconclusive = small, poorly fitted or top-dose-only effect; inactive = flat fitted curve, though single readings scatter.

SMILES	DT40 TDP1 no CPT	D3 ag	TDP1 cell CPT	IL-1B inflam inh	D3 antag	ClpP mod
CCOC(=O)C1=C(CN2CCN(c3ccccc3OC)CC2)NC(=O)NC1c1ccccc1 (stereo not drawn)	?	-2	?	.	.	2%
CCOC(=O)c1c(NC(=O)c2cccnc2Cl)sc(C(=O)N(C)C)c1C	?	8	-29%	?	16	-2%
Cc1ccc(CNS(=O)(=O)c2cc3c4c(c2)CCN4C(=O)CC3)cc1	-22%	7	-14%	8	0	-23%
O=C(c1ccc(F)c(S(=O)(=O)N2CCOCC2)c1)N1CCc2ccccc21	?	3	?	i	-1	0%
COc1ccccc1S(=O)(=O)Cc1ccc(C(=O)NCCCN2CCN(c3ccc(F)cc3)CC2)o1	?	-6	?	-7	-77*	-2%
Cc1ccc2cc(C#N)c(SCc3nnc(-c4ccccc4[N+](=O)[O-])o3)nc2c1	21µM*	4	?	-8	8	-4%
O=S(=O)(NCCC1=CCCCC1)c1cccc(Br)c1	18µM*	-1	?	2	2	-3%
CCOC(=O)c1[nH]c2ccc(Br)cc2c1NC(=O)CCN1CCCC(C)(C)C1	26µM*	-8	?	-11	-17	-9%
Cc1ccc(Cn2nnc3c(=O)[nH]c(C4CCN(S(=O)(=O)c5ccccc5F)CC4)nc32)cc1	0%	16	-4%	-61*	7	.
O=C(CCN1CCN(C(=O)c2ccco2)CC1)Nc1ccc(F)cc1	-26%	4	-16%	9	15	-2%
CCc1nnc(NC(=O)COc2ccccc2[N+](=O)[O-])s1	-20%	-9	-16%	-14	-8	2%
COc1ccc(S(=O)(=O)NC(=O)C2(C)CCN2C(=O)CC2CC2)cc1 (stereo not drawn)	1%	4	3%	7	16	3%
Cc1ccccc1OCC(=O)N/N=C/c1ccncc1	11%	3	2%	21	14	-1%
CN(C)CCOCCSc1ccc(Cl)cc1	-11%	-28	-5%	-9	-86*	-1%
COc1ccc(C(=O)NCC(=O)N/N=C/c2cn(C)c3ccccc23)cc1OC	1%	-3	-10%	-9	0	-1%
C/C(=N\Nc1ccc(F)cc1F)c1ccc(Br)s1	-23%	-10	-20%	19	20	.
O=C(NC(=S)Nc1ccc(CN2CCOCC2)cc1)c1cccc(F)c1	?	-3	?	-11	?	1%
CCCCCNCc1ccc(Br)cc1	-24%	-35	-19%	?	?	-1%
COc1ccc(S(=O)(=O)N2CCN(C(=O)NCc3ccc(C)cc3)CC2)cc1	-25%	-4	-15%	-14	-4	.
OCC[C@H]1C[C@@H](O)[C@H](O)[C@@]2(CCc3ccccc3O2)O1	3%	8	17%	-2	5	0%
CCCCN1CC(c2nc3ccccc3n2CCCCOc2cccc(C)c2C)CC1=O (stereo not drawn)	21µM*	-3	?	.	.	-1%
CCCCCCCCN1[C@@H](CC(=O)O)c2cc(C(F)(F)F)ccc2S1(=O)=O	?	13	?	8	5	1%
COc1ccc(-c2cc(C(=O)OCC(=O)Nc3ccc4c(c3)OCO4)c3ccccc3n2)cc1	21µM*	3	?	-8	17	3%
Cc1cc(C)c(S(=O)(=O)NCC(c2ccco2)N2CCOCC2)c(C)c1 (stereo not drawn)	?	-9	?	.	.	2%
COc1ccc(CNC(=O)Cc2c(C)c3ccc(O)cc3oc2=O)cc1	-2%	6	3%	.	.	4%
SMILES	DT40 TDP1 no CPT	D3 ag	TDP1 cell CPT	IL-1B inflam inh	D3 antag	ClpP mod
O=C(CCn1c(=O)c2cccn2c2cccnc21)N1CCN(c2cccc(Cl)c2)CC1	15µM*	-7	18µM*	23	22	-8%
CCC(CC)c1nc(C#N)c(NCc2ccccc2)o1	21µM*	-3	23µM*	1	2	-19%
O=C(N/N=C/c1cccnc1)c1cc(-c2cccs2)nc2ccccc12	16µM*	2	?	30	11	25µM*
COc1ccc(OC(=O)c2cccc(S(=O)(=O)N3CCCC3)c2)cc1	-6%	18	?	1	8	0%
Cc1nc2c(C(=O)NCc3ccco3)cnn2c(C)c1Cc1ccc(F)cc1Cl	?	-20	11µM*	0	?	32µM*
CCOc1ccccc1N(CC(=O)Nc1ccc(OC)c(Cl)c1)S(=O)(=O)c1ccccc1	.	-2	.	.	.	-15%
CCOc1ccccc1NC(=O)c1ccccc1-c1ccccc1	23µM*	-6	?	34	-30	.
O=C(CN1CCCC1)Nc1ccc([N+](=O)[O-])cc1	-11%	-21	0%	4	-14	.
Cc1cn(C)c(CC(=O)N2CCN(c3cccc(C(F)(F)F)c3)CC2)c1C(=O)O	?	-19	13µM*	.	.	0%
Cc1ccc(O)c(NC(=O)c2ccc(Br)c(S(=O)(=O)N3CCCCC3)c2)c1	5.2µM*	-9	9.2µM*	.	.	-2%
CCCn1c(CCC(=O)O)ccc1-c1cccs1	5%	1	4%	18	-11	25µM*
Cc1cc2c(cc1C)-n1nnnc1C(N1CCN(CC(=O)N3CCCC3)CC1)C(=O)N2 (stereo not drawn)	-17%	3	-21%	0	?	0%
CCc1ccc(C2NC(=S)NC3=C2C(=O)N(c2ccccc2OC)C(c2ccc(CC)cc2)N3)cc1 (stereo not drawn)	18µM*	3	16µM*	-79*	-1	-2%
CCc1ccccc1N1CC(c2nc3ccccc3n2CCOc2ccc(Cl)c(C)c2)CC1=O (stereo not drawn)	21µM*	-11	10µM*	.	.	?
CCS(=O)(=O)N1CCC(C(=O)c2ccc(Cl)cc2)CC1	?	1	21µM*	-8	6	-1%
O=C(NCCn1cc(SCc2ccccc2F)c2ccccc21)c1c(F)cccc1F	23µM*	6	?	?	20	-1%
CCCCn1c(=NC(=O)c2cccnc2)c(C#N)cc2c(=O)n3cccc(C)c3nc21	?	3	-3%	19	1	?

Compound activity deposited in PubChem BioAssay by National Center for Advancing Translational Sciences (NCATS).
